Source: PubChem (National Center for Advancing Translational Sciences (NCATS))
Compounds with a hit are over-represented: about 21% of the library has one in this group of screens.
Sm TGR block: inhibitors of Schistosoma mansoni thioredoxin glutathione reductase. Q962Y6. purified TGR, DTNB reduction, TNB absorbance 405 nm. Potency, µM (top dose mostly 114 µM), for the others: at the top dose activity change, negative = inhibition, usual class: inhibitors. 360,000 compounds, 3% hits. AID 485364; further: potency means the concentration at half of the fitted maximal effect; on the % scale 0 is the no-effect control and ±100 the full control effect; nearly all actives have a fitted effect of over 60% in size
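First, TGR (20 nM dispensed) and NADPH were mixed with compound. Second, a 15 min room-temperature incubation followed. Third, further NADPH and then DTNB were added to start the reaction. Finally, TNB absorbance was monitored kinetically.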
Shiga toxin inh: inhibitors of Shiga toxin in Vero cells; Vero cells, Shiga toxin protein synthesis inhibition reporter; inhibition, % at 38.7 µM; 290,000 compounds, 9.2% hits; AID 2315; in the data active means inhibition mostly above about 28%, no sharp cut-off; inactive means mostly below about 43%; further: 0% is about no effect
NS1 function inh: blocks influenza NS1 protein function; Potency, µM (series often up to 46.1 µM), for inactives: top-dose activity, positive = more growth; AID 2326; 270,000 compounds, 0.4% hits; calls by dose curve; further: potency means the concentration at half of the fitted maximal effect; actives are rising curves; nearly all actives have a fitted effect of over 50% in size
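A cell-based growth assay was used: compounds that relieve NS1-induced slow growth of budding yeast raise OD600. Assay medium was yeast nitrogen base with ammonium sulphate and -URA supplement, pH 6.0, with 2% galactose.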
CHX counter: counter-screen for Shiga toxin inhibitors: cycloheximide protein synthesis inhibition; AID 2314; 300,000 compounds, 12% hits; max response, %; cell reporter, cycloheximide protein synthesis inhibition counterscreen; in the data active means max response mostly above about 13%, no sharp cut-off; inactive means mostly below about 14%; further: read at 38.3 µM for the half of the compounds with a filed dose; 0% is about no effect
Pf growth 48h: P. falciparum growth inhibition at 48 hours (one generation). P. falciparum luciferase growth in erythrocytes, 48 h. Potency, µM (doses to about 28.7 µM), without a hit: at the top dose activity change, negative = inhibition, most hits filed as inhibitors. 310,000 compounds, 5.9% hits. AID 504832; further: potency means the concentration at half of the fitted maximal effect; on the % scale 0 is the no-effect control and ±100 the full control effect
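Luminescence readout; reporter = integrated firefly luciferase in P. falciparum. RBC culture at 2% hematocrit, 0.1% parasitemia final, 37 C/5% CO2; decreased signal taken as growth inhibition.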
Pf growth 96h: P. falciparum growth inhibition at 96 hour, primary screen for plastid delayed-death inhibitors. Potency, µM (highest dose often 28.7 µM), inactives show top-dose activity change, negative = inhibition, actives largely listed as inhibitors. 320,000 compounds, 6.9% hits. AID 504834. P. falciparum luciferase reporter growth, 96 h; further: potency means the concentration at half of the fitted maximal effect; on the % scale 0 is the no-effect control and ±100 the full control effect
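Plates of compound plus infected erythrocytes (2% hematocrit, 0.05% parasitemia final) incubate 96 hours, 37 C, 5% CO2. Detection reagent added; reduced luminescence from the parasites' luciferase reporter flags inhibition.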
* hit, by the source's call; ? = inconclusive; · = no result shown; + = active, no number; [ ] = another dose, or the depositor's remark. Unless noted, the call rests on the fitted dose curve; in most records, active means well fitted curve in the direction sought with a large enough effect; inconclusive means small, poorly fitted or top-dose-only effect, or another doubt; inactive means no such curve, though single readings can be large; an effect the other way counts as inactive or inconclusive.

SMILES	Sm TGR block	Shiga toxin inh	NS1 function inh	CHX counter	Pf growth 48h	Pf growth 96h
Cc1scc(C(=O)N/N=C/c2ccco2)c1C	?	53*	-3%	29*	147%	85%
COc1cc(OC)cc(C(=O)N[C@H](C(=O)Nc2nc3c(s2)CCCC3)C(C)C)c1	5%	28	9%	13	?	?
CCOC(=O)C1(Cc2ccc(OC)cc2)CCN(C(=O)c2ccoc2C)CC1	7%	21	-4%	11*	?	50%
COC(=O)c1nc2cc3c(cc2c(C)c1C(=O)OC)OCO3	3%	6	2%	4	18%	55%
Cc1nc2cc3c(cc2c(C)c1C(=O)OC(C)C)OCO3	0%	29*	8%	40*	36%	39%
Cc1ccc(O)c(C(=O)/C=C/c2ccc3c(c2)OCCO3)c1	-10%	142*	·	33*	61%	?
COc1ccc(-c2csc3ncnc(Oc4cccc5ccc(C)nc45)c23)cc1	-3%	-11	10%	0	?	?
COc1ccc(C(=O)CSc2nc(C)cc(C)n2)cc1C	-20%	12	-15%	6	-7%	5%
CCC(C)C(=O)Nc1nccs1 (stereo not drawn)	5%	37	-33%	16*	5%	12%
CCOC(=O)C1=C(c2ccccc2)O/C(=C(/C#N)C(F)(F)F)S1	-23%	35	10%	8	9.3µM*	·
COc1ccc(C(=O)NCCC2=CCCCC2)cc1	1%	51	-15%	31*	191%	0%
CCOc1ccc(OCC(=O)OCC(=O)NCC2CCCO2)cc1 (stereo not drawn)	4%	·	·	·	29%	80%
Cc1cn2nc(N)c3ccccc3c2n1	-4%	29	-4%	19*	8%	92%
Cc1ccc(S(=O)(=O)/N=C2/NC(=O)/C(=C\c3cc(Br)cc(Br)c3O)S2)cc1	28µM*	37	?	-3	12%	-91%
O=C(Nc1cccc(/C=C/c2ccccn2)c1)c1ccc(-n2cncn2)c([N+](=O)[O-])c1	4%	·	·	·	5.2µM*	4.7µM*
C/C(=N/NC(=O)c1ccc(C)s1)c1cccnc1	8%	71*	-16%	34*	105%	0%
Cc1cccc(N(CC(=O)NCc2ccc3c(c2)OCO3)C(=O)CCC(=O)Nc2ccccn2)c1	-3%	0	-20%	-3	13µM*	161%
Cc1ccc(-n2c(SCC(=O)Nc3cc(C)on3)nc3c(c2=O)SC(C)C3)cc1 (stereo not drawn)	-5%	12	-2%	1	0.83µM*	?
CC(=O)c1cccc(NC(=O)C(C)OC(=O)CCCN=C2NS(=O)(=O)c3ccccc32)c1 (stereo not drawn)	1%	·	·	·	0%	-1%
O=c1c2[nH]c3ccc(F)cc3c2nc2n1CCS2	6%	27	·	9	-12%	34%
NC(=O)C1CCN(C(=O)Cc2ccc(-c3ccccc3)cc2)CC1	-2%	19	22%	53	-15%	-4%
O=P(COCCCCCOCP(=O)(c1ccccc1)c1ccccc1)(c1ccccc1)c1ccccc1	2%	-2	·	-3	?	55%
Cc1ccc(C(=O)Nc2nc(C)c(C)s2)o1	-6%	62*	-14%	35*	·	284%
NC(=O)C1CCN(C(=O)CCSc2ccccc2)CC1	?	44*	8%	20*	179%	-23%
O=C(NC1CC2CCCC(C1)N2C(=S)Nc1ccccc1Cl)C1CC1 (stereo not drawn)	-1%	-9	2%	-3	39%	34%
SMILES	Sm TGR block	Shiga toxin inh	NS1 function inh	CHX counter	Pf growth 48h	Pf growth 96h
c1ccc(-c2noc(CN3CCc4sccc4C3)n2)cc1	·	50	-7%	18*	18%	?
COc1cccc(N2CCN(c3ncnc4c3c(-c3ccccc3)cn4-c3ccc(C)cc3)CC2)c1	-4%	·	·	·	·	·
COCCn1c(SCC(=O)c2ccc(Cl)cc2)nnc1C(C)C	40µM*	1	-7%	1	-10%	31%
CCCN1C(=O)/C(=C/c2ccc(N3CCOCC3)cc2)NC1=S	5%	32	·	12	-25%	?
COc1ccc(/C=C/C(=O)c2ccc3c(c2)OCCO3)cc1[N+](=O)[O-]	4%	8	-2%	-1	-3%	8%
COC(=O)C1=C(c2c(C)noc2C)C[C@@H]2CC[C@H]1N2C(=O)NCc1ccc(F)cc1	-9%	·	·	·	28%	20%
O=S(=O)(c1ccc(F)cc1)N1CCN(S(=O)(=O)c2ccc3c(c2)OCCO3)CC1	·	-13	·	-9	·	·
Cc1onc(-c2ccccc2Cl)c1C(=O)Nc1ccc(Cl)cn1	6%	12	-6%	11*	-7%	1%
CC(C)(C)OC(=O)NNC(=O)c1ccc(Cl)cc1	1%	26	9%	13*	21%	13%
Cc1cccc(Nc2nc(N)c([N+](=O)[O-])c(NCc3ccco3)n2)c1	-22%	21	25%	-3	?	?
COc1ccc(/C=C/C(=O)NC(=S)NNC(=O)c2cccnc2)cc1OC	3%	32	12%	2	-3%	30%
CSc1ccc(/C=N/S(=O)(=O)c2ccccc2)cc1	10%	-17	3%	-1	32%	24%
Clc1ccccc1CONc1ncnc2nonc12	12%	+	-19%	31*	210%	142%
CCN1CCN(CCCNC(=O)CS(=O)(=O)Cc2nc(-c3cccc(OC)c3)oc2C)CC1	-17%	-8	0%	-1	3%	2%
CCCCNC(=O)/C=C/c1ccc(S(=O)(=O)Nc2ccc(OC)cc2)cc1	-1%	3	·	-3	-5%	?
O=C(Nc1cc(Cl)cc(Cl)c1)N1CCCN(Cc2ccccc2)CC1	-19%	2	-2%	4	?	?
CC1CCN(CCOCCOc2ccc(Br)cc2Cl)CC1	-10%	-5	-23%	1	-79%	3%
CN(CC(=O)Nc1ccc(F)cc1)c1ccc(S(=O)(=O)N2CCCCC2)cc1[N+](=O)[O-]	3%	11	24%	-2	?	?
C=CCNC(=O)c1n[nH]c2c1CC(C(C)(C)CC)CC2 (stereo not drawn)	-3%	·	·	·	?	?
CNC(=O)c1ccc(-c2sc3nc(N4CCOCC4)c4c(c3c2N)CC(C)(C)OC4)o1	-15%	12	21%	-4	?	?
CN[C@@H](c1ccncc1)[C@@H](NC)c1ccncc1	·	·	0%	·	·	·
Cc1ccsc1C(=O)OCc1csc(-c2ccccc2)n1	2%	102*	-57%	26*	269%	·
CCOC(=O)c1cnn(-c2ccccc2)c1NC(=O)CSc1nnc(-c2cccs2)n1CC	2%	-18	-8%	-4	·	-19%
O=C(Nc1cnn(Cc2ccccc2)c1)c1nc2ncccn2n1	0%	46*	0%	38*	84%	2.6µM*
COn1c(-c2ccccc2)nc2c1CCc1c-2no[n+]1[O-]	5%	-17	-3%	-7	·	-7%
COc1ccc2nc(N3CCOCC3)cc(C)c2c1	-16%	61*	-2%	33*	·	315%
